From the supplement of paper PMC11732987, “Enantioselective OTUD7B fragment discovery through chemoproteomics screening and high-throughput optimisation” (Communications Chemistry, 2025)

Tests used:
Assay in all cases: log2 ratio of Biotin-Ahx-Ub-VS probe labelling (fragment/DMSO); higher = less target engagement (more negative = stronger competition), active = hit call of the paper (q ≤ 0.05, log2 ratio ≤ -1)
Settings in all cases: compound concentration: 200 uM; treatment time: 3 h
[1] = target: USP9X (UniProt Q93008)
Method in brief: (§1)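 HEK293T lysate (495 µg per sample, in Tris/CHAPS/IGEPAL buffer with protease inhibitors) was treated in triplicate with fragment at 200 µM or with DMSO for 3 h. It was then treated with Biotin-Ahx-Ub-VS (0.5 µM final) for 1 h. Labelled DUBs were NeutrAvidin-enriched, digested with LysC and trypsin, and run by diaPASEF LC-MS/MS. Spectronaut label-free quantities were global-median-normalised. Values are average log2 ratios fragment/DMSO by unpaired t-test, using proteins with ≥2 unique peptides.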

[2] = target: UniProt O00487
Method in brief: as §1

[3] = target: UniProt O00507
Method in brief: as §1

[4] = target: UniProt P51784
Method in brief: as §1

[5] = target: T1, UniProt Q5T2D3
T1 sequence (whole entry): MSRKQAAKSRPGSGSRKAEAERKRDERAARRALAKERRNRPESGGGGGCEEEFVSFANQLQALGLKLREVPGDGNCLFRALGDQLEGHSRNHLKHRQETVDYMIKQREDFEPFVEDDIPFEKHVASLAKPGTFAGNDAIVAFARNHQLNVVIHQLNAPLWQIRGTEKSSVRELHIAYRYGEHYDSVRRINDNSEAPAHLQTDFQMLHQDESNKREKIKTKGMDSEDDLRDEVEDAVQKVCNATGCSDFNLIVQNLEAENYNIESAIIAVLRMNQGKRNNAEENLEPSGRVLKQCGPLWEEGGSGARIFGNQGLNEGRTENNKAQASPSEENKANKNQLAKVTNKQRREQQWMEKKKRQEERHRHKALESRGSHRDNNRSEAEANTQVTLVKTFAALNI
Method in brief: as §1

[6] = target: T2, UniProt Q8TE49
T2 sequence (whole entry): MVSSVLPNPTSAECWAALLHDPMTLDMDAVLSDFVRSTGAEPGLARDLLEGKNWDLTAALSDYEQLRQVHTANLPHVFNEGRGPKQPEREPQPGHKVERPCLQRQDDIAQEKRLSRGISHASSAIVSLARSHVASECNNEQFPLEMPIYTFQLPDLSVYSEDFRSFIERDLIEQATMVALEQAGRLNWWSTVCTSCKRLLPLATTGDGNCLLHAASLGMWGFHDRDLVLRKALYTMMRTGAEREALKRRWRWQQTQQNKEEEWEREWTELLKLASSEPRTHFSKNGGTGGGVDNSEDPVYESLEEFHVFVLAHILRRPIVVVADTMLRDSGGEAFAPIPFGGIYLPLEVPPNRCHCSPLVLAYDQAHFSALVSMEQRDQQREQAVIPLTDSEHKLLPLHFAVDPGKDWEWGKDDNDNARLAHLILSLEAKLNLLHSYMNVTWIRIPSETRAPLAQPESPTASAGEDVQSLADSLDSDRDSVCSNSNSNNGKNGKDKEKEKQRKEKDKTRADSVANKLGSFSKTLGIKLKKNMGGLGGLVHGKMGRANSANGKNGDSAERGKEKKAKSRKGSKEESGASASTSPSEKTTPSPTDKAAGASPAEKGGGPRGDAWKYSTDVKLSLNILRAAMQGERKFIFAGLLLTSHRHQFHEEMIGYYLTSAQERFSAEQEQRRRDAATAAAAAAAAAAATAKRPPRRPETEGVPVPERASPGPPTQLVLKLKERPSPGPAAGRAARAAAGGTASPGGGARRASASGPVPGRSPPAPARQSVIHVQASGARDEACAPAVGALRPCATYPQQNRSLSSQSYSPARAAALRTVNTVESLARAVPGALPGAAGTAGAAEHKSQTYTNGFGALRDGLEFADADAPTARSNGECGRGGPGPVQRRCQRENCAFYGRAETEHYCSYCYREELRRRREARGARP
Method in brief: as §1

[7] = target: T3, UniProt Q9P2H5
T3 sequence (whole entry): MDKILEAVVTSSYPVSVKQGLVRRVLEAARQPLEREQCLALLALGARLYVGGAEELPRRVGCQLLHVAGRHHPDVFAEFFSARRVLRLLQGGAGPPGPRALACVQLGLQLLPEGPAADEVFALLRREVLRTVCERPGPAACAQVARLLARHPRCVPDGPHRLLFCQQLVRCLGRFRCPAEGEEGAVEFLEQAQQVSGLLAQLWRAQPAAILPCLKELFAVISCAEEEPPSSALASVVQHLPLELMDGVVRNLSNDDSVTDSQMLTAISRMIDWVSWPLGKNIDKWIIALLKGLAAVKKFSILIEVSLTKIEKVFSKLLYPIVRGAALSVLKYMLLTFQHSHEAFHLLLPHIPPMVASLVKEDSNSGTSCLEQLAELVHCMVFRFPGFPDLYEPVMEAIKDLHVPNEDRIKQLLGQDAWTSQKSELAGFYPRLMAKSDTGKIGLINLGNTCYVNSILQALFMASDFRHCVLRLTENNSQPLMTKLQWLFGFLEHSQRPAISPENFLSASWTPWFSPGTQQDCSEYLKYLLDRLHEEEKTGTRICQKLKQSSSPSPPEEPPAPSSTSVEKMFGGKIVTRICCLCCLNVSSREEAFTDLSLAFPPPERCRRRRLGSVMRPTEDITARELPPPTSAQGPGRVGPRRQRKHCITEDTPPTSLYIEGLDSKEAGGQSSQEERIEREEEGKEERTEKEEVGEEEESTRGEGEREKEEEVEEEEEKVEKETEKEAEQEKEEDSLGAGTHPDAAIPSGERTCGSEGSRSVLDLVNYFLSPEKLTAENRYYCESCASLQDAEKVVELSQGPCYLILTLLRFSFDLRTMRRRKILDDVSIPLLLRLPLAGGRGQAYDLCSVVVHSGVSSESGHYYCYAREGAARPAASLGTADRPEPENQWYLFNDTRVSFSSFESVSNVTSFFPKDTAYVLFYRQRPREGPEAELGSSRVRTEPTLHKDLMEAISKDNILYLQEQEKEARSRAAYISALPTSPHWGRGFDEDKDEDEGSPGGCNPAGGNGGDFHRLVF
Method in brief: as §1

[8] = target: T4, UniProt Q9UGI0
T4 sequence (whole entry): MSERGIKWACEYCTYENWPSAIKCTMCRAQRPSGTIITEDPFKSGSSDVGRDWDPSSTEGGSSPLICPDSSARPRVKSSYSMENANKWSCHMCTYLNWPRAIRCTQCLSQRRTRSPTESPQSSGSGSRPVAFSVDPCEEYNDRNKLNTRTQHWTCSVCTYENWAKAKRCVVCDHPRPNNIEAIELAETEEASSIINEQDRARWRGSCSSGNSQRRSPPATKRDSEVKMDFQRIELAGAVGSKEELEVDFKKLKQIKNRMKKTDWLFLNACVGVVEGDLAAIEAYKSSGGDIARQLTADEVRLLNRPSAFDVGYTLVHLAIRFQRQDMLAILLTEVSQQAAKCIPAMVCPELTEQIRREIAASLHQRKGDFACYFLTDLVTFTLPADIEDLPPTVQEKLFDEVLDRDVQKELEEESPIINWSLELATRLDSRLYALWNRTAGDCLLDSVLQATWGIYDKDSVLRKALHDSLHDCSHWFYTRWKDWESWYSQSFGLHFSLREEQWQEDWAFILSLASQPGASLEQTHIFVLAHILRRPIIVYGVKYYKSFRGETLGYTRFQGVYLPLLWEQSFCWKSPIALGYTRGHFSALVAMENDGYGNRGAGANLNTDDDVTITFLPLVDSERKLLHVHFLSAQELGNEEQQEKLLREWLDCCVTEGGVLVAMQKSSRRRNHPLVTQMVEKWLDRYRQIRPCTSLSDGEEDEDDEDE
Method in brief: as §1

[9] = target: T5, YOD1 (UniProt Q5VVQ6)
T5 sequence (whole entry): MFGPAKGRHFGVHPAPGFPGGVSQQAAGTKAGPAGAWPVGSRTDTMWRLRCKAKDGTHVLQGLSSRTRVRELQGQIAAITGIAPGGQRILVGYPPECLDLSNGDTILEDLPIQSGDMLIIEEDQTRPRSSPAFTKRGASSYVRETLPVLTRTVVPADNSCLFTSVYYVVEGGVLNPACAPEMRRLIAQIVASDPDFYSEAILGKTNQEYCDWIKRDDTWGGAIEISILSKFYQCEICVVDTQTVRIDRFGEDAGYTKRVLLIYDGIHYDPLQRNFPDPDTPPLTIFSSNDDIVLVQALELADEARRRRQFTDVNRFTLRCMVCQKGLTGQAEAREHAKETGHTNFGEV
Method in brief: as §1

Measured: log2 ratio of Biotin-Ahx-Ub-VS probe labelling

Chain of UniProt O00507 (O00507 whole entry): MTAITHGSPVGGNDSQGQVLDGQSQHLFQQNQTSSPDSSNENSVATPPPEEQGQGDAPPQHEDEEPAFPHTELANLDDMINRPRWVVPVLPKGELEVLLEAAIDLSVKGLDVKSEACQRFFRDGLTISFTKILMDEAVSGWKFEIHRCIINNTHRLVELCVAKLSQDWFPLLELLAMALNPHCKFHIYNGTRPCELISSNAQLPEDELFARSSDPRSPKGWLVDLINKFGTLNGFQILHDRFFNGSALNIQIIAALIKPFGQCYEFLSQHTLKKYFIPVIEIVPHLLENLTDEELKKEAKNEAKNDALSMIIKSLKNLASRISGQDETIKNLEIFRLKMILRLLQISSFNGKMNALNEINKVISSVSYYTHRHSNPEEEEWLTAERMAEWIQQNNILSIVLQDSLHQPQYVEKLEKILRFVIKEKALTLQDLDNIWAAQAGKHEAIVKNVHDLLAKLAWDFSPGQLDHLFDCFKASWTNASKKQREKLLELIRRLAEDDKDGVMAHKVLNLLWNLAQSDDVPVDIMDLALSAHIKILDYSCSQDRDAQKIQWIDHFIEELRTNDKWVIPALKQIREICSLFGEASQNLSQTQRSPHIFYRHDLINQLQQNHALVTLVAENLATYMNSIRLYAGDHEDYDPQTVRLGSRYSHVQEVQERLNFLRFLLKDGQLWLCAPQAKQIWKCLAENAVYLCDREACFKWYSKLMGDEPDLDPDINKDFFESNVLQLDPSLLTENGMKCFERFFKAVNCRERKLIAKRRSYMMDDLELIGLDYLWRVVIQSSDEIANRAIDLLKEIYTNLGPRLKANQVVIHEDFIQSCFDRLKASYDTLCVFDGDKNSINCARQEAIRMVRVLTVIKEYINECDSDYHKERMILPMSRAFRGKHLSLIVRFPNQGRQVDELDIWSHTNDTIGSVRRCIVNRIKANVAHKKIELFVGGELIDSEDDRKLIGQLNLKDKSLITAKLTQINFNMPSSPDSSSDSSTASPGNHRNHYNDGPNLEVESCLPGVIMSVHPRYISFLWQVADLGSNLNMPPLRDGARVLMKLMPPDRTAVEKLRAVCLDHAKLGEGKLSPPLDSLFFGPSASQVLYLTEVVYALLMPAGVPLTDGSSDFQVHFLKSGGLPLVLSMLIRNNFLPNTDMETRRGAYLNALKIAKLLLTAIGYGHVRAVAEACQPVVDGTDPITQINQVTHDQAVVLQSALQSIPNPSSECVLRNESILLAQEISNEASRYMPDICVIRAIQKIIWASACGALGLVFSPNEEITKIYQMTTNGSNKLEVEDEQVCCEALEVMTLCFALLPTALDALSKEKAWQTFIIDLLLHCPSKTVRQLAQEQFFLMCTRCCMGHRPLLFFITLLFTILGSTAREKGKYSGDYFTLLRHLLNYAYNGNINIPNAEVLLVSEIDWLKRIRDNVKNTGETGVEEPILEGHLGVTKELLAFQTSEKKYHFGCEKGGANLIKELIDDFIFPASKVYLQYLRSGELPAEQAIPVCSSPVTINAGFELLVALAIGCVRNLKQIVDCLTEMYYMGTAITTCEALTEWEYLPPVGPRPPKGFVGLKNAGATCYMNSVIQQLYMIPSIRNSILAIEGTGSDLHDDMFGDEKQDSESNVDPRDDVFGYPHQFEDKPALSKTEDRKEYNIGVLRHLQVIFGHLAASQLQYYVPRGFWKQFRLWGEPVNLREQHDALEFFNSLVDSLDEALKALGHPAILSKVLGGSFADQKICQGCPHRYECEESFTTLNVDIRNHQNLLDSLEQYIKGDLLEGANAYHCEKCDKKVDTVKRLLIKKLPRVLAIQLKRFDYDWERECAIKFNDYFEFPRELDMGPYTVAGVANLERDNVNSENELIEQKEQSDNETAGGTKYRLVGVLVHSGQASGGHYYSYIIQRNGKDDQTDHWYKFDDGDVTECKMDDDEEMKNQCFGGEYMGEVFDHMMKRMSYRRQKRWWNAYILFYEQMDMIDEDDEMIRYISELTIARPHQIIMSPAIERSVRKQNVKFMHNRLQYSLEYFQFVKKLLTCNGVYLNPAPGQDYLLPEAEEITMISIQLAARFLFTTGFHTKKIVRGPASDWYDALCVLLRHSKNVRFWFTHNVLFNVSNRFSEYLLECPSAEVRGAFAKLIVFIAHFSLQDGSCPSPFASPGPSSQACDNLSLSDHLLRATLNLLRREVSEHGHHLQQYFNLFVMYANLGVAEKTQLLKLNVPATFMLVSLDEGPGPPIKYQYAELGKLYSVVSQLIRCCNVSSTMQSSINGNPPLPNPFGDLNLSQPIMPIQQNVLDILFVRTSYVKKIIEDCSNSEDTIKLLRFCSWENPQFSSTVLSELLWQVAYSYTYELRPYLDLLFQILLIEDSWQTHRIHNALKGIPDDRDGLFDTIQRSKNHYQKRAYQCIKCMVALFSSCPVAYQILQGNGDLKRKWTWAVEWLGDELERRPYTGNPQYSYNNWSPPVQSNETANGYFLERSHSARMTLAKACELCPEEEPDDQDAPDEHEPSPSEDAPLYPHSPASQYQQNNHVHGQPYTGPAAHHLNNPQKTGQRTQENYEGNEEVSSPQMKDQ
Chain of UniProt O00487 (O00487 whole entry): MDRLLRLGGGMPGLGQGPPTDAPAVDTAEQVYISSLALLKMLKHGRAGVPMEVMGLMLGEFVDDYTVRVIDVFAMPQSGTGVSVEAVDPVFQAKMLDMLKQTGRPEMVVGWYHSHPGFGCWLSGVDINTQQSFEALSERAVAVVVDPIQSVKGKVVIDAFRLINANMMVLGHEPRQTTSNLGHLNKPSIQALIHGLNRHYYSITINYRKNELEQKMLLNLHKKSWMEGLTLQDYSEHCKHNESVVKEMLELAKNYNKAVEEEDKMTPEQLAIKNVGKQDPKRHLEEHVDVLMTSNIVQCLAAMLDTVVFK
Chain of UniProt P51784 (P51784 whole entry): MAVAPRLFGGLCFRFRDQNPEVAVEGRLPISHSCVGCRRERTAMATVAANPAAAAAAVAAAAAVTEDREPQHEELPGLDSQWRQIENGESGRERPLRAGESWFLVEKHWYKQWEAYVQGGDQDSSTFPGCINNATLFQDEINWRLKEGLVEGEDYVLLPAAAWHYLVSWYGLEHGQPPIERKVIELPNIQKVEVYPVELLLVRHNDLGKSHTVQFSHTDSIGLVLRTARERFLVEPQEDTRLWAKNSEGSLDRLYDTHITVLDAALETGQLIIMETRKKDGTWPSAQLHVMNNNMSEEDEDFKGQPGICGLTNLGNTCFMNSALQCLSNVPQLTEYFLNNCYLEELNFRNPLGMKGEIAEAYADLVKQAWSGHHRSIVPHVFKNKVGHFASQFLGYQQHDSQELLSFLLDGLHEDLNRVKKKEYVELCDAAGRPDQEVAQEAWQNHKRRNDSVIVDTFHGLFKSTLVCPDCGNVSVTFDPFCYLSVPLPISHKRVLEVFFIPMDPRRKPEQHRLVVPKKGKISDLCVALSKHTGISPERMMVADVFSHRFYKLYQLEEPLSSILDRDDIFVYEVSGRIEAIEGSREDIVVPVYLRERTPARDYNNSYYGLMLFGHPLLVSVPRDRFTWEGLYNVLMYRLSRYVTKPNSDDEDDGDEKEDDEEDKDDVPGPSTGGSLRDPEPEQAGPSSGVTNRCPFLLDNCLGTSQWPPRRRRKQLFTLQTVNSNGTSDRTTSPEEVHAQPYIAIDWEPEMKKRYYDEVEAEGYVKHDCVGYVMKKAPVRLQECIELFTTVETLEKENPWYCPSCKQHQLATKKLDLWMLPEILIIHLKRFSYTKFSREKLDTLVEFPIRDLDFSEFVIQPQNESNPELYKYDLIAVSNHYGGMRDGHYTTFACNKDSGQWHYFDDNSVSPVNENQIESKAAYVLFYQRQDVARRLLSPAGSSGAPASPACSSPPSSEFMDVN

O=C(CCl)N1CCC(C(=O)N2CCCCCC2)CC1
inactive: [1] -0.297 | [2] -0.112 | [3] 0.0804 | [4] 0.0166 | [5] -0.255 | [6] -0.488 | [7] -0.287 | [8] -0.0376 | [9] 0.016
